# Source: publication PMC4336329 (PLoS ONE, 2015)
# In all, about 310,000 compounds went through this assay and about 14,000 (4.5%) showed an effect of 50% or more. Effects have a minus sign here. The full list was thinned out, with strong results kept by preference.
# Biological target: human ether-à-go-go-related gene (hERG) potassium channel (human, UniProt Q12809)
# Assay: primary screen, population patch clamp on CHO cells stably expressing hERG; higher = less effect of the substance
# 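Also: peak tail current of the secondary pulse compared with the same well before compound.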
# Chain of human ether-à-go-go-related gene (hERG) potassium channel (Q12809 whole entry, looked up): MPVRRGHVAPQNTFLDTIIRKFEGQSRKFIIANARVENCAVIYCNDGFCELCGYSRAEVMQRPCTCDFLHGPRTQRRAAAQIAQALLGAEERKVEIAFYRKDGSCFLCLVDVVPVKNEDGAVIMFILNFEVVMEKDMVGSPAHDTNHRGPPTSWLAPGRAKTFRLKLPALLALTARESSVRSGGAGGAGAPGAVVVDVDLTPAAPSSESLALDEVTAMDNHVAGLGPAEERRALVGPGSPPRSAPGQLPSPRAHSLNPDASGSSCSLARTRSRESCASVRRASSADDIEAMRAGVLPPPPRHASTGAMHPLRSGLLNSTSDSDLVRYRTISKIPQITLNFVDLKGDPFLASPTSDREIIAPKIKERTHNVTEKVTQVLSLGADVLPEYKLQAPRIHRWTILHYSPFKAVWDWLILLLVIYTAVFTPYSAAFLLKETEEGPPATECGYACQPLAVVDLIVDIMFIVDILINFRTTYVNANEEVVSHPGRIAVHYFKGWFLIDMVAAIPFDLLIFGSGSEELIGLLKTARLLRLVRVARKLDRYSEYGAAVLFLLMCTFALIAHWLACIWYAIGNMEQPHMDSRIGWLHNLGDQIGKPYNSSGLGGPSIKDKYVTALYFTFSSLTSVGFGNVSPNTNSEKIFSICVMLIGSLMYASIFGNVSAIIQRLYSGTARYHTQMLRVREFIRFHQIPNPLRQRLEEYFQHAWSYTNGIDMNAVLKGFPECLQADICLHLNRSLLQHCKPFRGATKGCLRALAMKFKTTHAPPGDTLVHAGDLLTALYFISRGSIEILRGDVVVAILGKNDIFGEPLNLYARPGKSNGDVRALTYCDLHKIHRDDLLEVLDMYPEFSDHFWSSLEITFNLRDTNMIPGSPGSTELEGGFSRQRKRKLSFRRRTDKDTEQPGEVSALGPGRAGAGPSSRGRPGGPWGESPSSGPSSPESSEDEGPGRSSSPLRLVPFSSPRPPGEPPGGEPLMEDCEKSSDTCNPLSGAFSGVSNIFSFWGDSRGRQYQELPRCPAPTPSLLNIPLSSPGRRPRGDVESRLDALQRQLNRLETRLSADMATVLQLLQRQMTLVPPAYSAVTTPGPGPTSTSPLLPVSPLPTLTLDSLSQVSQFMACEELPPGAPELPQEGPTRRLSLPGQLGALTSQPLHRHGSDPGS
row,Structure (SMILES),"hERG current change (%, negative = inhibition) at 10uM"
1,CN(C)C(CNC(=O)/C=C/c1cccc(Cl)c1)c1ccccc1 (stereo not drawn),-19.2%
2,CC(=O)Nc1ccc(N=Nc2ccccc2)cc1,8.44%
3,CN(Cc1cnccn1)Cc1cn(Cc2ccccc2)nc1-c1ccc2c(c1)OCO2,-23%
4,COc1ccc(-c2ccc(SCc3cccnc3)nn2)cc1OC,29%
5,CC(C)c1ccc(S(=O)(=O)N2CCN(C(=O)C3CCCC3)CC2)cc1,2.78%
6,COc1ccc(/C=C(/NC(=O)c2ccc(OC)c(OC)c2)C(=O)NCCCn2ccnc2)cc1,11.5%
7,COc1ccc(N(C(=O)c2ccc3c(c2)OCO3)C2C=CS(=O)(=O)C2)c(OC)c1 (stereo not drawn),-22.3%
8,CC1(C)NC(=O)N(CC(=O)O)C1=O,18%
9,CCOc1ccc(N=Nc2c(C)[nH]n(-c3ccccc3)c2=O)cc1,18.6%
10,Cc1ccc(-n2ncc3c(NCc4ccccn4)ncnc32)c(C)c1,-7.46%
11,COc1ccc(C(=O)N2CCC(C(=O)Nc3ccc(C)cc3)CC2)cc1,-75.9%
12,CCOC(=O)CCNC(=O)Nc1cc2nc(C)n(Cc3cccc(Cl)c3)c2nc1C,4.33%
13,O=C(CNC(=O)Cc1ccccc1)N=Nc1c(O)[nH]c2ccc(Br)cc12,24.7%
14,COc1ccc(-c2nc3ccccc3c(=O)n2N)cc1,-13.7%
15,CCn1cnc2cc(NCc3nc4ccccc4n3Cc3ccccc3)ccc21,-65.6%
16,COc1ccccc1N1CCN(C(=O)c2ccc(S(=O)(=O)N3CCCCCC3)cc2)CC1,-39.8%
17,CCOC(=O)C1CCCN(C(=O)/C=C/c2ccc(Cl)cc2)C1 (stereo not drawn),-59.9%
18,O=C(Nc1ccccc1N1CCCCC1)c1cc(S(=O)(=O)N2CCOCC2)ccc1Cl,-4.01%
19,Cn1c(N)c(N=Nc2ccc(S(N)(=O)=O)cc2)c(=O)n(C)c1=O,27.6%
20,COc1ccc(N(CC(=O)Nc2cccnc2)S(=O)(=O)c2ccc(C)cc2)cc1Cl,-16.9%
21,Cc1noc(C)c1COc1ccc(C(=O)OCC(=O)N2CC(=O)Nc3ccccc32)cc1,4.54%
22,CC1(C)CC(=O)/C(=C(/O)Cc2ccccc2)C(=NCCc2ccccc2)C1,-45.2%

row,Structure (SMILES),"hERG current change (%, negative = inhibition) at 10uM"
1,CCNC(=O)C(=O)N/N=C/c1cc([N+](=O)[O-])ccc1O,4.32%
2,N=c1c(-c2nc3ccccc3[nH]2)cc(C(=O)c2ccco2)nn1-c1ccccc1,-59.5%
3,CCOC(=O)CNC(=S)N(Cc1ccccc1F)C1CCCCC1,-73%
4,CN(C)C1=NC[C@H](Cc2ccccc2)N1CC1CCCCCC1,-27.8%
5,O=C(CN1CCN(S(=O)(=O)c2ccc(Cl)cc2)CC1)Nc1ccc(F)cc1F,-78.3%
6,OCC1(Cc2ccc(F)cc2F)CCCN(Cc2ccc(Cl)cc2)C1 (stereo not drawn),-74.6%
7,Cn1c(SCC(=O)Nc2nccs2)nnc1-c1ccco1,-5.22%
8,NS(=O)(=O)c1cc(C(=O)O)c(NCc2ccco2)cc1Cl,14.7%
9,CC1CCN(C(=O)C(NS(=O)(=O)c2cccc3nsnc23)C(C)C)CC1 (stereo not drawn),-5.48%
10,Cc1ccc(OCC(=O)N2CCN(Cc3ccc4c(c3)OCO4)CC2)cc1.O=C(O)C(=O)O,-15.7%
11,O=C(O)CSc1ncnc2c1sc1nc(-c3ccccc3)c3c(c12)CCC3,10.3%
12,Cc1ccc(CN2CC(C(=O)N3CCN(S(=O)(=O)c4ccc(C)cc4C)CC3)CC2=O)cc1 (stereo not drawn),-28.2%
13,O=C(Nc1ccc2c(c1)OCCO2)C1CCN(C(=O)c2ccc(F)cc2)CC1,3.73%
14,CCc1nn(CC(=O)NCCCN(C)Cc2ccccc2)c(=O)c2cc3sc(C)cc3n12,-69.9%
15,C/C(=N\NC(=S)NC(C)C)c1ccc2c(c1)OCCO2,-63.6%
16,O=C(COc1ccccc1)N1CCN=C1c1ccccc1,-77.5%
17,CC(C)C1CC(c2csc(N)n2)CCO1 (stereo not drawn),18.8%
18,O=C(CSc1nc2cc(Cl)ccc2s1)NCc1ccc2c(c1)OCO2,0.137%
19,O=C(Nc1ccc2c(c1)OCCO2)C1CCN(C(=O)c2ccccc2)CC1,5.84%
20,Cl.Oc1cccc(Nc2c3ccccc3nc3ccccc23)c1,-17.6%
21,CN(Cc1ccc(F)cc1)C(=O)c1cccc(S(=O)(=O)N2CCN(c3ccccc3)CC2)c1,-19.9%
22,CC1CN(c2nc3c(c(=O)n(Cc4ccc(Cl)c(Cl)c4)c(=O)n3C)n2C)CC(C)O1 (stereo not drawn),-35.7%

row,Structure (SMILES),"hERG current change (%, negative = inhibition) at 10uM"
1,CCOc1ccc(NC(=S)NN2C(C)CCCC2C)cc1 (stereo not drawn),6.62%
2,COCCCNC(=O)CSc1nc2ccccc2c(=O)n1Cc1ccc2c(c1)OCO2,12.4%
3,Cc1nc2nc(C)c(CCC(=O)N3CCN(c4ccccc4)CC3)c(C)n2n1,-56.2%
4,CC(C)(C)CC(C)(C)NC(=O)c1ccc2snnc2c1,-13.6%
5,O=C1CC2(CCCC2)C(=O)N1CN1CCN(S(=O)(=O)c2ccc(Cl)c(Cl)c2)CC1,3.53%
6,Cc1cccc(C)c1-n1ncc(C(=O)NC2CCCC2)c1C1CCNCC1,18.9%
7,C/C(=N\NC(=O)C1CC1)c1ccccc1O,0.248%
8,Cc1ccc(Cc2cnc(N3C(=N)SC(c4ccccc4)C3=O)s2)cc1 (stereo not drawn),3.87%
9,CC(C)Cc1nc2oc3c(=O)[nH]cnc3c2c2c1CCCC2,-6.24%
10,COc1ccc(C(=O)C(C)N(C(=O)c2ccc(Cl)cc2Cl)N2C(=O)C3C4C=CC(C4)C3C2=O)cc1 (stereo not drawn),0.401%
11,O=[N+]([O-])c1ccc(Sc2n[nH]c(-c3ccco3)n2)nc1,-0.59%
12,CN(C(=O)C1CCC(=O)N(CCCN2CCCC2=O)C1)C(C1CC1)C1CC1 (stereo not drawn),12.1%
13,OC(CN1CCOCC1)Cn1c(-c2cccc(Cl)c2)nc2ccccc21 (stereo not drawn),-21.3%
14,Cc1ccc2nc(SCC(=O)N/N=C/c3ccco3)cc(C)c2c1,10.4%
15,O=C(c1ccco1)N1CCN(c2ncnc3scc(-c4ccc(F)cc4)c23)CC1,-70.2%
16,OCCNc1ncnc2c1c(-c1ccccc1)c(-c1ccccc1)n2Cc1ccco1,-44.9%
17,O=C(COc1ccccc1[N+](=O)[O-])N1CCC(Cc2ccccc2)CC1,-16.1%
18,Cl.O.O=C(c1ccc(F)cc1)C1CCN(CCn2c(=S)[nH]c3ccccc3c2=O)CC1,-68.9%
19,CCC1CCCCN1CCCNC(=O)Cn1ncc2c(C)n(Cc3ccccc3Cl)c(C)c2c1=O (stereo not drawn),-14.6%
20,O=C(O)CCCN1C(=O)C2C3c4ccccc4C(c4ccccc43)[C@@H]2C1=O (stereo partly drawn),13%
21,Cc1ccc([N+](=O)[O-])c(OCCN2CCCCCC2)c1.O=C(O)C(=O)O,-34%
22,O=C(CSc1nc2c(sc3ccccc32)c(=O)n1CCCN1CCCC1)NCc1ccco1,-73%

row,Structure (SMILES),"hERG current change (%, negative = inhibition) at 10uM"
1,Cc1cc(C)c2c(n1)nn1c(N3CCN(c4ccccc4C)CC3)cc(C)nc21,7.78%
2,O=S(=O)(Nc1ccc(OC(F)F)cc1)c1ccc(-c2ccon2)s1,-15.3%
3,CCc1ccc(CN(C)C(=O)C2CCC(=O)N(Cc3cccc(OC)c3)C2)nc1 (stereo not drawn),-18.8%
4,Cc1cc(S(=O)(=O)Nc2ccc(N(C)C)cc2)c(C)s1,0.71%
5,COCCNC(=S)N/N=C(\C)CCc1ccc2c(c1)OCO2,-11.6%
6,COc1ccc(Cl)cc1-n1c(C)cc(C=O)c1C,4.29%
7,Fc1ccc(/C=N/Nc2cc(N3CCOCC3)ncn2)cc1,15.4%
8,Cc1ccc(OCCNC(=O)c2cccc(S(=O)(=O)N3CCN(C)CC3)c2)cc1,-16.6%
9,COc1ccc(C(=O)NCCCn2ccnc2)cc1.Cl,-5.63%
10,O=C(CN1CCN(C(=O)C2CC2)CC1)Nc1cc(C(F)(F)F)cc(C(F)(F)F)c1,-54.4%
11,Nc1nc(-c2ccc3c(c2)NC(=O)CO3)cs1,15.5%
12,NC(=O)CSc1nnc(-c2cnccn2)n1Cc1ccco1,7.06%
13,Cc1c(NC(=S)NC(NC(=O)C(C)C)C(Cl)(Cl)Cl)c(=O)n(-c2ccccc2)n1C (stereo not drawn),-1.45%
14,COc1cc(C(CC(=O)Nc2ccccn2)N2Cc3ccccc3C2=O)cc(OC)c1OC (stereo not drawn),-11.5%
15,Cc1ccc(OCC(=O)Nc2cc(-c3nn4c(C)nnc4s3)ccc2C)cc1,-24.7%
16,CC(C)CCNC(=O)c1ccc2c(Cl)c3c(nc2c1)CCC3,21.4%
17,Cc1ccc(NC(=O)N(Cc2cccnc2)Cc2ccco2)cc1C,-27.2%
18,Cc1ccc(-c2noc(CCC(=O)NCC3CCCO3)n2)cc1 (stereo not drawn),2%
19,COc1ccc2c3n(nc2c1)CCN=C3c1ccc(C)cc1,-14.3%
20,CCN(CC)c1ccc2cc(C(N)=O)c(=O)oc2c1,9.31%
21,C=CCn1c(SCC(=O)NCc2ccco2)nc2sc(C)c(C)c2c1=O,3.62%
